Compounds with a hit are over-represented: about 3.7% of the library has one in this group of screens.
Nrf2 inh = Nrf2 qHTS screen for inhibitors; A549 ARE-Fluc reporter, luciferase luminescence, 18-24 h; Potency, µM (doses to about 46 µM), inactives show at the top dose activity change, negative = inhibition, actives largely listed as inhibitors; 360,000 compounds, 2.1% hits; note: potency is the fitted concentration of half-maximal effect; % is set by controls: 0 for no effect and ±100 for the full control effect; nearly all actives have a fitted effect of over 60% in size
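A549 ARE_Fluc cells (5000/well, 5% FBS OPTI-MEM) pre-incubated 2 h, then treated with compounds 18-24 h at 37C/5% CO2 in concentration-response. CellTiter-Fluor viability read first; BugLite luciferase luminescence after 15 min at room temperature gives Nrf2 activity.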
Nrf2 ARE act = qHTS of Nrf2 Activators. Potency, µM (highest dose often 46.1 µM), inactives show at the highest dose activation, most hits filed as activators. 410,000 compounds, 0.31% hits. AREc32 ARE-luciferase reporter (MCF7-derived line), luminescence, 24 h. AID 624171, 2012; note: potency is the fitted concentration of half-maximal effect; % of control where 0% means no effect; nearly all actives have a fitted effect of over 65% in size
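Steps: seed AREc32_Fluc cells (1000/well, 5% FBS OPTI-MEM); incubate overnight at 37 deg C; add 23 nL compound; incubate 24 hr; add Steady-Glo; hold 30 min RT; read luminescence.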
ClpP mod = qHTS Assay for Activators of ClpP; AID 651965, 2013; Potency, µM (series often up to 57.5 µM), without a hit: at the highest dose activity change, negative = active; 340,000 compounds, 1.9% hits; purified B. subtilis ClpP, FRET peptide cleavage, 20 min; active = well fitted falling curve with a large enough effect; inconclusive = small, poorly fitted or top-dose-only effect; inactive = no such curve, though single readings can be large or run the other way; note: potency is the fitted concentration of half-maximal effect; the source files actives as falling curves though it sought activators and does not explain the sign; nearly all actives have a fitted effect of over 65% in size
Target sequence (P80244 whole entry, looked up): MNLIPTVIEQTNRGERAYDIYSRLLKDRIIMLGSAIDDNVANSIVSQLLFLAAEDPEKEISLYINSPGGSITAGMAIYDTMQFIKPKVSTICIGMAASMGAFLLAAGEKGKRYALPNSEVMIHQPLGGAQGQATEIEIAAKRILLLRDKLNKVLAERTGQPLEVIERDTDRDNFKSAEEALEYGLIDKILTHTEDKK
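Buffer: 100 mM Tris/HCl pH8, 100 mM KCl, 0.05% low protease BSA, 2.5% glycerol, 0.01% Tween-20. ClpP 10 microg/mL final; 20 min RT; delta FRET normalized to ADEP and DMSO controls.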
A549 tox = Nrf2 qHTS screen for inhibitors: counterscreen for cytotoxicity; 390,000 compounds, 0.16% hits; Potency, µM (highest dose often 46 µM), for the others: at the top dose activity change, negative = cytotoxicity, actives largely listed as inhibitors; A549 ARE-Fluc cells, CellTiter-Fluor viability, 18-24 h; note: potency is the fitted concentration of half-maximal effect; % is set by controls: 0 for no effect and ±100 for the full control effect
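Cytotoxicity counterscreen: CellTiter-Fluor fluorescence was measured in A549 ARE_Fluc cells after 18-24 h of compound exposure in a concentration series. The subsequent BugLite luminescent read reports ARE-luciferase activity.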
TCR act = Activators of T cell receptors: qHTS campaign; primary human leukocytes, anti-CD3, IL-2 HTRF, 48 h; Potency, µM (doses to about 9.22 µM), for the others: at the top dose activation of IL-2 secretion, hits mostly activators; 330,000 tested, under 10 active; AID 504894, 2011; note: % of control where 0% means no effect
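1) Mix primary human leukocytes, a-CD3 beads and compound. 2) Incubate 48 hr. 3) Add HTRF IL-2 reagents (a-IL-2-K, a-IL-2-d2).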
miR-21 reporter = qHTS Assay for Modulators of miRNAs and/orActivators of miR-21; HeLa miR-21 FLuc reporter, luciferase, 48 h; Potency, µM (highest dose often 38.3 µM), for the others: at the highest dose activity change, positive = activation, actives largely listed as activators; 340,000 tested, under 10 active;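 note: % of control where 0% means no effect; miR-21 action dims this reporter so a rising signal means less miR-21 action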
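HeLa cells stably expressing CMV-driven firefly luciferase with a downstream miR-21 binding sequence, endogenously expressing miR-21, were treated with titrations (up to about 40uM final) for 48 hours at 37 degree Celsius. Luciferase luminescence was read after lysis.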
* hit, by the source's call; u = inconclusive; x = not tested or not shown; [ ] = another dose, or the depositor's remark. Unless noted, calls come from the whole dose curve; as a rule, active = well fitted curve in the direction sought with a large enough effect; inconclusive = small, poorly fitted or top-dose-only effect, or another doubt; inactive = no such curve, though single readings can be large; an effect the other way counts as inactive or inconclusive.

SMILES | Nrf2 inh | Nrf2 ARE act | ClpP mod | A549 tox | TCR act | miR-21 reporter
Cc1cccc(N2CCN(C(=O)CCS(=O)(=O)c3ccc4c(c3)NC(=O)CO4)CC2)c1C | 14.6µM* | -0.8% | 0.3% | -5.1% | -9.1% | 26.9%
COc1ccc(S[C@@H](CCN2CC[C@H](NC(=O)OCc3ccccc3)CCC2=O)c2ccccc2)cc1 | 18.4µM* | 2.7% | -0.5% | -23.9% | -1.5% | x
CSc1cccc(NC(=O)C2CC(=O)N(Cc3ccccc3)C2)c1 (stereo unspecified) | 9.4% | -0.7% | 0.7% | 1.3% | 1.4% | -4.7%
COc1ccc(NC(=O)Cc2ccccc2)cn1 | -2.2% | -0.3% | x | -7.4% | -0.7% | -8.5%
C/C=C(\CS(=O)(=O)c1ccccc1)S(=O)(=O)c1ccccc1 | 5.8% | 12.6µM* | 1.2% | -18.0% | 5.1% | 22.9%
COc1cc(/C=C2\CC(C(C)(C)C)C/C(=C\c3cc(OC)c(OC)c(OC)c3)C2=O)cc(OC)c1OC (stereo unspecified) | 5.8µM* | u | -2.1% | 8.2µM* | -3.3% | -3.5%
Cc1cc(C)cc(NS(=O)(=O)c2ccc3c(c2)NC(=O)C(C)S3)c1 (stereo unspecified) | u | -0.2% | -1.1% | 5.9% | x | -34.9%
Cc1cc2c(cc1C)-n1nnnc1C(N1CCN(c3ncccc3C#N)CC1)C(=O)N2 (stereo unspecified) | x | x | -14.6% | x | x | x
CC(C)CCNC(=O)C1CCN(C(=O)N2CCOc3ccc(Cl)cc32)CC1 | -0.7% | 1.0% | 0.4% | -1.6% | x | -37.7%
Cc1nn(CCc2nn[nH]n2)c2nc(C(F)(F)F)cc(C(F)(F)F)c12 | -3.8% | -0.4% | 10µM* | -7.0% | -0.5% | 0.6%
Cc1ccc2c(c1)CCCO[C@]21O[C@H](CCO)C[C@H](O)[C@H]1O | x | 0.4% | 0.8% | x | x | x
Cc1ccc(/C=C2\SC(=S)N(CCCC(=O)Nc3ccc(O)cc3)C2=O)cc1 | 16.4µM* | 0.3% | x | -13.3% | -2.9% | u
CC(C)Cc1ccc(S(=O)(=O)Nc2ccc3[nH]c(=O)[nH]c3c2)cc1 | 18.4µM* | 0.6% | 1.0% | 0.1% | -7.6% | 7.7%
COC(=O)c1[nH]c2cc(OC)ccc2c1NC(=O)CCN1CCN(c2ccccc2)CC1 | -4.7% | 0.9% | -14.3% | -0.7% | -4.4% | -15.2%
COc1ccc(CCNC(=O)c2ccc(Cl)c(S(=O)(=O)N3CCCC3)c2)cc1 | 16.4µM* | -0.7% | -1.5% | -5.1% | x | x
CC(C)(C)OC(=O)NCCCCCNC(=O)c1[nH]cnc1C(=O)N[C@@H](CCCCNC(=O)OC(C)(C)C)C(=O)OC(C)(C)C | 23.1µM* | -1.0% | 2.2% | -11.7% | -2.8% | 23.7%
Cc1cccn2c(=O)c3cc(C#N)c(=N)n(CCCN4CCOCC4)c3nc12 | -0.1% | 0.0% | u | -8.1% | -5.9% | x
[O-]/[N+](=C\c1ccccc1)[C@@H]1CCCC[C@@H]1/[N+]([O-])=C/c1ccccc1 | -6.1% | -0.2% | -1.2% | -2.6% | 5.2% | -2.2%
COC(=O)c1c(C(=O)c2ccc(Br)cc2)n(C)c2ccccc12 | -6.1% | -0.5% | -6.6% | -1.0% | 1.7% | x
O=C(C1CCCN(S(=O)(=O)c2cccc3nsnc23)C1)N1CCCCCC1 (stereo unspecified) | -15.5% | 0.2% | 1.9% | 0.7% | 0.6% | -2.9%
COC(=O)Cn1c(=NC(=O)c2ccc(Cl)s2)sc2cc(F)ccc21 | -27.6% | 5.2% | 28.2µM* | -4.2% | -1.3%[46.1 µM] | -22.4%
CC(Oc1ccc(Br)cc1)C(=O)Nc1nc(-c2ccccn2)cs1 (stereo unspecified) | 16.4µM* | u | -0.4% | u | x | 18.9%
CCc1nc2ccc(C(=O)N3CCN(S(=O)(=O)CC)CC3)cn2c1N(C)Cc1cccs1 | x | 1.1% | -1.2% | x | x | x
COc1cc(/C=C2\CC/C(=C\c3cc(OC)c(O)c(OC)c3)C2=O)cc(OC)c1O | 16.4µM* | -1.0% | -0.9% | u | -0.2%[46.1 µM] | 26.9%
Cc1ccccc1CC(=O)Nc1ccc2c(c1)c(=O)n(C)n2-c1ccccc1F | x | 0.1% | 4.1% | x | x | x
SMILES | Nrf2 inh | Nrf2 ARE act | ClpP mod | A549 tox | TCR act | miR-21 reporter
COc1ccc(C2=NS(=O)(=O)N(C)C(C(=O)NC3CCCCC3)=C2)cc1OC | u | 2.8% | -0.7% | -21.1% | -2.8% | 2.1%
NC(=O)c1ccc(OCC(=O)N2CCNC2=O)cc1 | 17.2% | 1.7% | x | -2.3% | -4.0% | x
COc1ccc(C(CNC(=O)c2ccc(Cl)c(S(=O)(=O)N3CCCC3)c2)N2CCCC2)cc1 (stereo unspecified) | -3.9% | -0.2% | -2.3% | 1.5% | 4.4% | x
Cc1cc(C)nc(SCC(=O)Nc2cccc(S(=O)(=O)N(C)C)c2)n1 | 18.4µM* | 3.5% | x | -5.3% | -4.5% | -0.9%
Cc1nc([N+](=O)[O-])c(Sc2nc3ccccc3[nH]2)n1Cc1ccccc1 | u | u | 0.9% | -25.6% | 1.2%[46.1 µM] | u
COc1ccc(C)cc1N(C(=O)COc1ccccc1)c1nc2ccccc2s1 | u | 12.8% | 10µM* | 1.7% | 3.3%[46.1 µM] | -7.8%
Cc1nn(C)cc1/C=C(/C#N)C(N)=O | -11.7% | -0.4% | 15.8µM* | 4.0% | -2.5%[46.1 µM] | -1.0%
Cc1ccc(C(=O)NCCC2=CCCCC2)cc1S(=O)(=O)N1CCCCC1 | 23.1µM* | 7.5% | -3.1% | u | 2.2% | x
CC(C)c1ccc(NC(=O)C2CCCN2S(=O)(=O)c2ccc3nc(-c4ccccc4)[nH]c3c2)cc1 (stereo unspecified) | u | 7.7% | -19.5% | -20.3% | x | 9.7%
CCCCN(CC)CCNC(=O)c1cc2c(C)nc3ccccc3c2o1 | -3.4% | 16.2% | 4.0% | -14.9% | -1.9%[46.1 µM] | -2.9%
COc1cc(F)c(S(=O)(=O)N2CCN(S(=O)(=O)c3ccc(NC(C)=O)cc3)CC2)c(F)c1 | -5.8% | x | x | 6.4% | x | x
CC1(c2ccc3c(c2)OCCO3)NC(=O)N(CC(=O)Nc2ccccc2F)C1=O (stereo unspecified) | -6.9% | 0.1% | 0.3% | 2.3% | 2.9% | x
O=C(O)c1ccc(Cl)c(S(=O)(=O)N2CCCCCC2)c1 | 25.9µM* | 0.2% | 0.1% | u | x | -8.8%
COc1ccc(CS(=O)(=O)/C(Cl)=C(/Cl)C(=O)Nc2ccc(OC)nc2)cc1 | 16.4µM* | u | 5.1% | 20.6µM* | 1.6% | u
COc1cc(OC)c2c(-c3cccc(-c4cccc(C)c4)c3)cc(=O)oc2c1 | -4.8% | 0.6% | 22.4µM* | 9.0% | -5.1%[46.1 µM] | x
Cc1ccc(C(=O)OCc2c(C)noc2C)cc1NC(=O)c1ccco1 | 10.8% | 3.98µM* | x | -4.7% | 3.5% | -0.1%
O=C(C1CCCN(S(=O)(=O)c2cccc3nsnc23)C1)N1CCc2ccccc2C1 (stereo unspecified) | 14.6µM* | 3.5% | -1.3% | -16.7% | -1.1% | 12.6%
CCCCCCCCN1[C@@H](CC(C)=O)c2ccc(/C=C/C(C)=O)cc2S1(=O)=O | x | x | 0.2% | x | x | x
O=C(CN1CCCc2ccccc21)N/N=C/c1ccccc1O | -23.7% | -0.1% | 28.2µM* | -1.8% | -5.0%[46.1 µM] | 16.8%

Screens as filed in PubChem BioAssay.
